Screening data (PubChem)
TDP1 cell noCPT – qHTS for Inhibitors of human tyrosyl-DNA phosphodiesterase 1 (TDP1): qHTS in cells in absence of CPT; DT40 Tdp1-/- hTDP1 cells, no CPT, ATP luminescence, 48 h; Potency, µM (top dose mostly 46.2 µM), without a hit: at the highest dose activity change, negative = growth inhibition, usual class: inhibitors; 420,000 tested, 15% active; AID 686978, 2013; also: potency is read from the fitted curve at half-maximal effect; nearly all actives have a fitted effect of over 55% in size
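Growth of hTDP1-complemented DT40 Tdp1-knockout cells is measured by ATP luminescence after at least 48 hr compound exposure at 37 °C, with DMSO substituting for the 20 nM CPT used in the parallel screen.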
12-LOX inh – blocks human arachidonate 12S-lipoxygenase. P18054. purified 12hLO, xylenol orange hydroperoxide absorbance. Potency, µM (top dose mostly 108 µM), for the others: at the highest dose activity change, negative = inhibition, usual class: inhibitors. 580,000 tested, 1.1% active; also: potency is read from the fitted curve at half-maximal effect
Target sequence (P18054 whole entry, looked up): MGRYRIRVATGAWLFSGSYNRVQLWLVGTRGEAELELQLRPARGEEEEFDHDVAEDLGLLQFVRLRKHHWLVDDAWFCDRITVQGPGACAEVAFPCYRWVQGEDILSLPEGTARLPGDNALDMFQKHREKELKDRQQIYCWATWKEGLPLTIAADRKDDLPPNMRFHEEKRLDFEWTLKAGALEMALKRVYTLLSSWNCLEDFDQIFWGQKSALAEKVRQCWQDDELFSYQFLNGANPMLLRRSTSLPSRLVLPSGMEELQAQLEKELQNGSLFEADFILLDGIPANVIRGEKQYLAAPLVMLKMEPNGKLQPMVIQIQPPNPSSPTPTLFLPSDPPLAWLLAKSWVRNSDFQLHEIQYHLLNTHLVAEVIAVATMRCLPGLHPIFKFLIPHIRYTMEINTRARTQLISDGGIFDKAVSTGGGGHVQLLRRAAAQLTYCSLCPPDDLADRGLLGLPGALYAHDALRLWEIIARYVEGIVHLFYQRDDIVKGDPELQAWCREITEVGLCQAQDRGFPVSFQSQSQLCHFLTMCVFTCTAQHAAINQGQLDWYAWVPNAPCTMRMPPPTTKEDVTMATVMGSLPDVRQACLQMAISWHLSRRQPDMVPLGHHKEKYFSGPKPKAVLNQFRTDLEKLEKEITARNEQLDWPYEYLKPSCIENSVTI
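Hydroperoxide product was detected by ferrous iron/xylenol orange as the 573 to 405 nm absorbance ratio. Arachidonic acid at 40 uM (final) was turned over for 30 min at room temperature by 150 nM human 12hLO, pH 7.0 Hepes buffer, after 15 min compound preincubation.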
IL-1B inflam inh – blocks inflammasome-driven IL-1 beta release; activity change, % at 57.5 µM; 360,000 tested, 4.7% active; THP-1 LPS/ATP IL-1B secretion, AlphaLISA, 16 h; active compounds read low; in the data active = activity change below about -50%; inconclusive = mostly about -30% to -49%
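Secreted IL-1B measured by AlphaLISA bead assay after 16 h compound exposure of THP-1 cells; compounds (final up to 57.5 uM) added 1 h before LPS (250 ng/mL) and ATP (1.25 mM) stimulation; lower signal means less secretion.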
HT1080NT lethal – kills 2HG-producing HT-1080-NT fibrosarcoma cells; HT-1080-NT fibrosarcoma viability, CellTiter-Glo ATP luminescence, 48 h; Potency, µM (highest dose often 46.1 µM), for inactives: at the highest dose activity, negative = less viability, hits mostly cytotoxic; 360,000 tested, 1.6% active; AID 686970;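 also: NT is the 2HG producing partner of a matched IDH1 knockdown line; potency is read from the fitted curve at half-maximal effect; 0% = DMSO-treated cells and -100% = media-only wells without cells; nearly all actives have a fitted effect of over 55% in size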
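Read-out is CellTiter-Glo luminescence after 10 minutes at room temperature, following 48 hours' compound treatment of HT-1080-NT cells (750 cells/well, RPMI, 5% FBS, 37 degrees C).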
DT40 TDP1 CPT – DT40-hTDP1 cell growth loss with CPT; Potency, µM (highest dose often 46.2 µM), for the others: at the highest dose activity change, negative = growth inhibition, most hits filed as inhibitors; 420,000 tested, 12% active; AID 686979; chicken DT40 Tdp1-/-;hTDP1 cells + 20 nM CPT, ATP luminescence, 48 h; also: potency is read from the fitted curve at half-maximal effect; nearly all actives have a fitted effect of over 55% in size
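Chicken DT40 Tdp1-/- cells complemented with human TDP1, 400 cells/well, exposed to compounds plus 20 nM camptothecin for at least 48 h at 37 C; viability read as ATP content by CellTiter-Glo luminescence.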
HT1080 IDH1KD tx – toxicity to HT-1080 IDH1 knockdown cells (counter line) | 360,000 tested, 2% active | Potency, µM (top dose mostly 46.1 µM), for the others: at the top dose activity, negative = toxicity, hits mostly cytotoxic | HT-1080 IDH1 knockdown viability, ATP luminescence, 48 h;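 also: potency is read from the fitted curve at half-maximal effect; 0% = DMSO wells and -100% = cell-free medium wells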
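Knockdown cells (IDH1KD HT-1080) received compounds 2 h after plating at 750 cells/well and were kept 48 h at 37 °C in 5% FBS RPMI. A CellTiter-Glo luminescence read gave % activity for curve fitting.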
* marks the source's active call; other numbers are inactive results; ? = inconclusive; . = not tested or not shown; [ ] = dose if it differs, or a comment. Many of the other results were omitted from the sample, so hits are more common in it than they were. Unless noted, calls follow the shape of the dose curve; as a rule, active = well fitted curve in the direction sought with a large enough effect; inconclusive = small, poorly fitted or top-dose-only effect, or another doubt; inactive = no such curve, though single readings can be large; an effect the other way counts as inactive or inconclusive. Unless noted, % is scaled to controls: 0 for no effect and ±100 for the full control effect.

SMILES | TDP1 cell noCPT | 12-LOX inh | IL-1B inflam inh | HT1080NT lethal | DT40 TDP1 CPT | HT1080 IDH1KD tx
COc1cc2c(cc1C(=O)N1CC[C@@](O)(C3CCOCC3)[C@H](C)C1)CCC2 | . | 26.7% | . | . | . | .
CC1CC(C)CN(C(=O)c2ccc(Oc3ccccc3)cc2)C1 (stereo not drawn) | . | -26.9% | . | . | . | .
O=C(CCCC(=O)c1ccccc1)Nc1ccc(F)cc1 | -13.2% | 1.1% | -25.6 | -0.9% | -9.3% | -3.4%
COc1cc(CNC(=O)c2nc(-c3ccccc3)oc2C)cc(OC)c1OC | . | 5.1% | . | . | . | .
COC(=O)/C(=C\c1ccc([N+](=O)[O-])o1)NC(=O)c1ccccc1 | 11.2µM* | ? | 5.5 | ? | 14.1µM* | -14.3%
O=C(CN1C(=O)NC2(CCCC2)C1=O)Nc1nc(-c2ccc(F)cc2)cs1 | -20.9% | 17.7% | -23.0 | 1.9% | -18.8% | -14.8%
COc1cccc(NC(=O)C2CCCN(S(=O)(=O)c3c(C)nn(C)c3C)C2)c1 (stereo not drawn) | 14.6µM* | -21.7% | . | . | ? | .
CC1CCC(NC(=O)c2cccc(S(=O)(=O)N3CCN(c4ccc(F)cc4)CC3)c2)CC1 (stereo not drawn) | 9.2µM* | 3.4% | 12.4 | 2.6% | ? | 1.1%
O=C1/C(=C/N(C(=O)c2ccco2)c2ccc(Br)cc2)Sc2ccccc21 | 14.6µM* | . | -13.8 | ? | ? | ?
Cc1cc(S(=O)(=O)Nc2ccc3ccccc3c2)c(C)s1 | 11.2µM* | -17.2% | 27.8 | 12.6µM* | 10µM* | 14.1µM*
C#CCOCCOCCOCCNc1nc(N2CCN(C(=O)Cn3cc(CCCN=C(N)N)nn3)CC2)nc(N2CCN(C(=O)[C@H]([C@@H](C)CC)n3cc(CCCCN)nn3)CC2)n1 | -6.3% | 1.3% | -6.7 | 7.2% | -26.5% | 10.8%
C=CCn1c(=O)c2c(nc(-n3nc(C)c(C)c3C)n2CC)n(C)c1=O | . | 6.1% | . | . | . | .
Cc1ccc(Oc2ccc(NS(=O)(=O)c3cccc(C(=O)O)c3)cc2)cc1 | 7.31µM* | -2.7% | 28.5 | -4.7% | -2.7% | -3.7%
Cc1cc(Br)ccc1NCC(=O)N(C1CCCCC1)C1CCS(=O)(=O)C1 (stereo not drawn) | . | 13.4% | . | . | . | .
C/C=C(\C)C(=O)NCCN1C2=NC[C@H](Cc3ccc(O)cc3)N2C[C@H]1Cc1ccc(O)cc1 | -20.3% | -1.5% | 25.1 | 9.6% | 4.5% | 6.9%
CC1C(=O)Nc2ccc(S(=O)(=O)NCCc3ccc(Cl)cc3)cc2NC1=O (stereo not drawn) | ? | 15.0% | 17.0 | -21.8% | ? | -0.5%
CC(C)C[C@H](N)c1cn([C@@H](CCCCN)C(=O)N2CCNCC2)nn1 | 6.51µM* | 0.1% | ? | 1.64µM* | 8.2µM* | 1.16µM*
C#CCOCCOCCOCCNc1nc(N2CCOCC2)nc(N2CCN(C(=O)CCCCCCCCCCNC(=O)[C@@H]([C@H](C)CC)n3cc(CCCCCN)nn3)CC2)n1 | ? | ? | 1.5 | -20.5% | ? | -23.9%
COc1cccc(-c2cnc3c(NC=O)cc(-c4cc(C)c(O)c(C)c4)cn23)c1 | 4.61µM* | ? | 25.2 | ? | 3.66µM* | ?
Cc1ccccc1NC(=O)c1ccc(F)c(S(=O)(=O)N2CCN(c3ccccn3)CC2)c1 | 11.2µM* | ? | -23.3 | ? | 28.2µM* | -29.4%
O=C(NC(=S)Nc1ccc(N2CCCCC2)cc1)c1ccco1 | -23.9% | -13.6% | -7.1 | 7.08µM* | -1.3% | 14.1µM*
Cc1noc(C)c1COC(=O)CCCNC(=O)c1ccc(Cl)cc1 | ? | 0.1% | 10.3 | -1.3% | 6.1% | -8.9%
C=CCC[C@@H](Cc1ccc(F)cc1)C(=O)OC[C@@H](Cc1c[nH]c2ccccc12)NC(=O)[C@@H](CC=C)CC(=O)N(CCO)Cc1ccccc1 | 23.1µM* | -12.2% | -19.1 | ? | ? | ?
CCC(C)(C)C1CCC2(CC1)NC(=O)N(CC(=O)N1CCN(c3ccccc3OC)CC1)C2=O (stereo not drawn) | 20.6µM* | -11.2% | -13.4 | -3.4% | 20.6µM* | -0.7%
Cc1cccc(C)c1NC(=O)C(c1ccccc1)N1CCN(C)CC1 (stereo not drawn) | -24.1% | 0.2% | -13.4 | 4.7% | -1.2% | 24.3%
SMILES | TDP1 cell noCPT | 12-LOX inh | IL-1B inflam inh | HT1080NT lethal | DT40 TDP1 CPT | HT1080 IDH1KD tx
Cc1ccccc1C(=O)Nc1sc2c(c1C(=O)N1CCC(C)CC1)CCC(C)C2 (stereo not drawn) | 20.6µM* | -15.6% | . | . | 14.6µM* | .
Cc1ccc(NC(=O)c2cc(C)n(-c3cccc(C)c3)c2C)cc1 | 20.6µM* | -4.1% | -65.6* | -16.9% | ? | -29.9%
N#Cc1ccccc1OCC(=O)c1ccc(NC(=O)c2ccccc2)cc1 | . | 6.2% | . | . | . | .
COc1ccc(C(=O)NCc2csc(-c3cccs3)n2)cc1 | -28.5% | ? | 7.7 | 2.9% | -1.9% | 7.5%
O=C(O)CSc1ccc(Br)cc1 | . | -43.4% | . | . | . | .
Cc1cccc(CSC2=CS(=O)(=O)c3ccccc3N2)c1 | 23.1µM* | -17.7% | -5.4 | -9.1% | ? | -14.2%
CC(=NO)C1CCC2C3CCC4CC(=NO)CCC4(C)C3C(C)(O)CC12C (stereo not drawn) | 14.6µM* | 0.1% | 23.9 | 8.6% | ? | 16.1%
O=C(N/N=C\c1ccc(-c2cccc(Cl)c2)o1)C(=O)NC1CCCC1 | ? | -3.6% | -7.4 | ? | -27.5% | 19.3%
COc1ccc(Oc2nc3c(c(=O)n(C)c(=O)n3C)n2Cc2ccccc2Cl)cc1 | 13µM* | -21.1% | . | . | ? | .
O=C(CCC1CCCO1)N1CCSCC1 (stereo not drawn) | . | -57.3% | . | . | . | .
COc1cc(NC(=O)CC2C(=O)N(c3cccc(C)c3)C(=O)N2Cc2ccc(F)cc2)cc(OC)c1 (stereo not drawn) | 20.6µM* | -46.7% | . | . | ? | .
CC1CCN(S(=O)(=O)c2ccc3nc(NCc4ccccc4)ccc3c2)CC1 | 10.3µM* | ? | . | . | 10.3µM* | .
Cc1ccc2cc(C(=O)NC3CCS(=O)(=O)C3)c(C)nc2c1 (stereo not drawn) | . | -0.6% | . | . | . | .
CC(C)C[C@H](N)c1cn([C@@H](Cc2ccc(O)cc2)C(=O)N2CCNCC2)nn1 | -0.3% | -11.9% | 19.0 | 0.5% | 5.8% | 6.8%
COc1ccccc1Nc1cc(C(=O)NCCCN(C)c2ccccc2)c2ccccc2n1 | ? | -22.6% | . | . | ? | .
O=C(Nc1ccc2c(c1)OCCO2)C(c1ccnc2ccccc12)N1CCC(Cc2ccccc2)CC1 (stereo not drawn) | 18.4µM* | 1.1% | 3.0 | -16.9% | ? | -14.1%
Cc1ccc(CNC(=O)[C@H]2CCC[C@H]2NC(=O)c2ccncc2)o1 | . | 53.5% | . | . | . | .
COc1ccc(C(=O)N[C@H]2CO[C@H]3[C@@H]2OC[C@@H]3n2cc(CN(C)Cc3ccccc3)nn2)cc1 | . | -2.8% | . | . | . | .
O=C(COc1ccc2ccc(=O)oc2c1)Nc1ccc(N2CCCCC2)cc1 | 18.4µM* | 0.0% | -19.7 | 0.6% | ? | 4.7%
